A selection: hits, their analogues and other compounds. The true share with any hit is near 18%.
HepG2 viability: kills HepG2 cells in TGF-b inhibitor counter-screen. HepG2 CAGA-GFP viability, ATP luminescence, 18 h. Potency, µM (highest dose often 46.1 µM), for the others: at the top dose activity change, negative = cytotoxicity, most hits filed as cytotoxic. 410,000 compounds, 0.76% hits. AID 588856; note: potency is the fitted concentration of half-maximal effect
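CellTiter-Glo luminescence gave cytotoxicity after 18 hours at 37 degrees C. The cells were HepG2 CAGA-GFP in 1% FBS DMEM, stimulated with 500 pg/mL TGF-beta after compound addition. %Activity was normalised to no-cell wells (complete cell-killing) and DMSO (no toxicity), and curves were fitted and classified.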
TDP1 block: blocks human tyrosyl-DNA phosphodiesterase 1; Q9NUW8; recombinant TDP1, AlphaScreen DNA substrate cleavage; Potency, µM (titrated, usually from 130 µM), for the others: at the top dose activity change, negative = inhibition, actives largely listed as inhibitors; 350,000 compounds, 0.28% hits; note: potency is the fitted concentration of half-maximal effect; % is set by controls: 0 for no effect and ±100 for the full control effect; nearly all actives have a fitted effect of over 40% in size
Target sequence (Q9NUW8 whole entry, looked up): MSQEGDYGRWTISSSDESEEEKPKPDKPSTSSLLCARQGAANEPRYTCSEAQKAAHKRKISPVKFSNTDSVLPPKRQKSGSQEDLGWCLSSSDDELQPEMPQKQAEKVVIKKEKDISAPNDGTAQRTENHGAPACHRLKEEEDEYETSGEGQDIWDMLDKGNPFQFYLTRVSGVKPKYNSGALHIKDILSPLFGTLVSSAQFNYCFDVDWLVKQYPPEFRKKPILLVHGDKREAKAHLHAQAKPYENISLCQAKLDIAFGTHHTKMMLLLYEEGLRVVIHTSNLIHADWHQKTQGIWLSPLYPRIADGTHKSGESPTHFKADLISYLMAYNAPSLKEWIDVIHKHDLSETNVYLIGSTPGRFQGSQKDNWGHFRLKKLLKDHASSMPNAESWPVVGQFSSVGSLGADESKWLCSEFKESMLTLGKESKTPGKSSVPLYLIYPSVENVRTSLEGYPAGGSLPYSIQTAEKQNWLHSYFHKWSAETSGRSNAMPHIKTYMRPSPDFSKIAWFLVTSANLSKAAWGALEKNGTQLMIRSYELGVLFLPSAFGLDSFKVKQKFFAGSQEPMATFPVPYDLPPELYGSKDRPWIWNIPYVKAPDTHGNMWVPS
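Signal: AlphaScreen proximity between streptavidin donor and anti-FITC acceptor beads on intact substrate. Reaction: Tdp1 1 nM, substrate 15 nM final, 5 min RT after 15 min compound preincubation.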
TDP1 cell noCPT: qHTS for Inhibitors of human tyrosyl-DNA phosphodiesterase 1 (TDP1): qHTS in cells in absence of CPT. DT40 Tdp1-/- hTDP1 cells, no CPT, ATP luminescence, 48 h. Potency, µM (highest dose often 46.2 µM), without a hit: at the top dose activity change, negative = growth inhibition, hits mostly inhibitors. 420,000 compounds, 15% hits. AID 686978, 2013; note: potency is the fitted concentration of half-maximal effect; % is set by controls: 0 for no effect and ±100 for the full control effect; nearly all actives have a fitted effect of over 55% in size
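Readout: luminescence from CellTiter-Glo after 30 min in the dark at RT. Cells: DT40 Tdp1-/- with stable hTDP1, 400/well. Exposure: compounds alone, ≥48 hr, 37 °C.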
DT40 TDP1 CPT: DT40-hTDP1 cell growth loss with CPT | chicken DT40 Tdp1-/-;hTDP1 cells + 20 nM CPT, ATP luminescence, 48 h | Potency, µM (series often up to 46.2 µM), without a hit: top-dose activity change, negative = growth inhibition, actives largely listed as inhibitors | 420,000 compounds, 12% hits; note: potency is the fitted concentration of half-maximal effect; % is set by controls: 0 for no effect and ±100 for the full control effect; nearly all actives have a fitted effect of over 55% in size
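Chicken DT40 Tdp1-/- cells complemented with human TDP1, 400 cells/well, exposed to compounds plus 20 nM camptothecin for at least 48 h at 37 C; viability read as ATP content by CellTiter-Glo luminescence.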
TGFb inhibitor: TGF-b pathway inhibition | HepG2 CAGA-GFP TGF-b/SMAD3 reporter, GFP fluorescence, 18 h; TGF-beta stimulated, 500 pg/mL final | Potency, µM (titrated, usually from 46.1 µM), without a hit: top-dose activity, negative = inhibition, hits mostly inhibitors | 410,000 compounds, 1.2% hits | AID 588855; note: potency is the fitted concentration of half-maximal effect; % is set by controls: 0 for no effect and ±100 for the full control effect; nearly all actives have a fitted effect of over 65% in size
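Inhibition of TGF-beta-driven CAGA-GFP reporter expression in HEPG2 cells is measured by cellular GFP fluorescence after 18 h stimulation with 500 pg/mL recombinant TGF-beta in 1% FBS medium at 37 degrees C.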
IL1B secr inh: blocks inflammasome-driven IL-1 beta release; THP-1 LPS/ATP IL-1B secretion, AlphaLISA, 16 h; stronger effect = lower value; activity change, % at 57.5 µM; 360,000 compounds, 4.7% hits; in the data active = activity change below about -50%; inconclusive = mostly about -30% to -49%; note: % is set by controls: 0 for no effect and ±100 for the full control effect
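THP-1 cells pretreated 1 hr with compounds (up to 57.5 uM final), then stimulated with LPS (250 ng/mL final) plus ATP (1.25 mM final); secreted IL-1B measured by AlphaLISA after 16 hr, decreased signal indicating inhibition.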
* = called active by the depositor; ? = inconclusive; · = no result shown; [ ] = dose if it differs, or a comment. Unless noted, calls come from the whole dose curve; as a rule, active = well fitted curve in the direction sought with a large enough effect; inconclusive = small, poorly fitted or top-dose-only effect, or another doubt; inactive = no such curve, though single readings can be large; an effect the other way counts as inactive or inconclusive.

SMILES	HepG2 viability	TDP1 block	TDP1 cell noCPT	DT40 TDP1 CPT	TGFb inhibitor	IL1B secr inh
O=C(N/N=C/c1c[nH]c2ccccc12)c1ccncc1	11%	3%	-12%	31%	-1%	35
O=C(Cn1ccc2cc(S(=O)(=O)N3CCCCC3)ccc21)NCc1cccc(Cl)c1	-21%	8%	?	?	?	·
COc1ccc(S(=O)(=O)N2CCCCCC2)cc1C(=O)N1CCN(c2ccccc2C)CC1	-3%	3%	21µM*	?	?	-1
O=C1CCN(CCCN2CCC(=O)NC2=S)C(=S)N1	-8%	·	8%	2%	1%	4
CC(=O)CCS(=O)(=O)c1ccc(Oc2ccc(S(=O)(=O)CCC(C)=O)cc2)cc1	5.6µM*	-2%[56.1 µM]	8.2µM*	3.7µM*	?	-75*
C[C@H](NC(=O)[C@@H]1CSC2c3ccccc3C(=O)N21)C(=O)NCCc1ccc(F)cc1 (stereo not given in full)	-26%	0%	9%	-11%	1%	15
Cc1ccc(C)c(Cn2c(C(C)NC(=O)c3ccccc3)nc3ccccc32)c1 (stereo not given)	0%	3%	21µM*	?	-1%	·
COc1ccc(COc2cc(-c3cccc(OC)c3)nc3ccc(NC(=O)c4ccc(C)cc4)cc23)cc1	-1%	11%	13µM*	?	-25%	72
COc1ccc(CCNC(=O)c2cc(CC(C)C)on2)cc1OC	2%	10%	16µM*	?	-2%	11
Cc1c(Cl)cccc1-n1ncc(C(=O)Nc2ccc(Br)cc2F)c1C1CCNCC1	-51%	5%	5.2µM*	4.1µM*	?	·
O=C(c1ccc(Cl)c(S(=O)(=O)N2CCCCCC2)c1)N1CCCCC1	-13%	5%	-18%	-24%	-8%	63
O=C1[C@H](Cc2ccccc2)NCC=CC[C@H](c2ccco2)N1Cc1ccccc1	-12%	·	?	21µM*	-13%	-11
Cc1ccc(C(=O)N2CCC(C)CC2)cc1NC1=NC2CS(=O)(=O)CC2S1 (stereo not given)	1%	·	-5%	-22%	6%	-12
COc1ccc(CCNCC(C)c2ccccc2)cc1 (stereo not given)	-2%	·	-20%	-10%	?	-7
COc1ccc(Cl)cc1-c1cc(C(=O)Nc2ccc(F)cc2)[nH]n1	-30%	·	-10%	?	-25%	0
COc1cc(/C=C(/C#N)C(=O)Nc2ccc(C)cc2)ccc1Oc1nc(Cl)ncc1F	2%	5%	16µM*	23µM*	-11%	0
CCCCN(C=O)c1c(CC)nc2c(OCc3cccc(Cl)c3)cccn12	-28%	·	?	?	?	14
OC(CON=C1c2ccccc2-c2ccccc21)CN1CCNCC1 (stereo not given)	-64%	-12%	7.3µM*	12µM*	?	-88*

Source: PubChem (National Center for Advancing Translational Sciences (NCATS))
